Only some compounds are listed: those with a hit (about 1.1% of all), similar ones and a draw of the others.
GalR3 antagonist: human GalR3 antagonism; HEK293 GalR3-CNG cAMP membrane potential fluorescence; galR3 body fused to GalR1 C-terminus; inhibition, % at 3 µM; 360,000 tested, 0.44% active; AID 651719;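 active means inhibition above the screen-wide average plus 3 SD, cut at about 13% in these data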;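 further: forskolin and galanin both at EC90 stimulate the cells; cAMP rise reported by CNG channel membrane potential dye signal; 0% = forskolin plus galanin with DMSO and 100% = forskolin alone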
LRH-1 inv ag: NR5A2 inverse agonism in reporter assay; O00482; HEK293T StAR-luciferase reporter, LRH-1 transfected, 24 h; inhibition, % at 3.6 µM; 360,000 tested, 0.13% active; AID 602396;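 active means inhibition above the mean inhibition of all tested compounds plus 3 SD, cut at about 73% in these data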;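 further: 0% = DMSO wells and 100% = reporter-only cells lacking LRH-1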
Target sequence (O00482 whole entry, looked up): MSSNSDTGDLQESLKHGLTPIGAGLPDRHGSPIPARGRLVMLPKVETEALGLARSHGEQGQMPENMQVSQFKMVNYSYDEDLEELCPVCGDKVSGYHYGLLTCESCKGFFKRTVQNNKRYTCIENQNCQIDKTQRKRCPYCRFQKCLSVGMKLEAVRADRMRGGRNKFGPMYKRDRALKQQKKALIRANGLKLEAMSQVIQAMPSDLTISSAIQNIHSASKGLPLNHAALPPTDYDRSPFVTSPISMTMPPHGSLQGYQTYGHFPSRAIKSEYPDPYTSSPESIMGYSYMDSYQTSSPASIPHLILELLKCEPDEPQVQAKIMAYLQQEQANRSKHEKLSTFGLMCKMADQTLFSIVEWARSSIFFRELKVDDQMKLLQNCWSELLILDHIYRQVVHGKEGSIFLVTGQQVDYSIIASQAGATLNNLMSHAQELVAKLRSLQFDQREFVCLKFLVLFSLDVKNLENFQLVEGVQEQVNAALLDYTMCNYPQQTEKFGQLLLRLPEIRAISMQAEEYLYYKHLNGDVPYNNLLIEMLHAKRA
COUP-TFII inh: blocks human COUP-TFII nuclear receptor; AID 686940; 370,000 tested, 0.7% active; P24468; inhibition, % at 8.6 µM; HEK293T NGFI-A luciferase reporter, luminescence;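 active means inhibition above a per-plate cutoff, mean inhibition of test wells between control levels plus 3 SD, cut at about 38% in these data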;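 further: cells cotransfected with COUP-TFII expression vector driving the NGFI-A reporter; 0% = median of COUP-TF2 test wells and 100% = reporter-only cells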
NCOA1 inh: human NCOA1 inhibition; Q15788; inhibition, % at 3.6 µM; 360,000 tested, 0.12% active; AID 588354; HEK293 GAL4-SRC1 luciferase reporter, luminescence;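 active means inhibition above the campaign mean plus 3 SD, with each screening campaign given its own cutoff, cut at about 60% in these data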;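 further: 0% = DMSO treated cells and 100% = gossypol at 36 µM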
NCOA3 inh: human NCOA3 inhibition; Q9Y6Q9; HEK293 GAL4-SRC3 luciferase reporter, luminescence; inhibition, % at 3.6 µM; 360,000 tested, 0.17% active; AID 588352;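 active means inhibition above a per-campaign cutoff, the mean of all compounds plus 3 SD, cut at about 60% in these data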;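 further: 0% = DMSO-treated cells and 100% = gossypol-treated cells at 36 µM; higher means less SRC3-driven luciferase light from the GAL4 reporter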
SRC2 inh: human SRC2 (NCOA2) inhibition | AID 651957 | HEK293 GAL4-SRC2 luciferase reporter, luminescence | inhibition, % at 9 µM | 370,000 tested, 0.17% active;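 active means inhibition above the mean inhibition of all tested compounds plus 3 SD, set per campaign, cut at about 52% in these data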;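 further: 0% = DMSO treated cells and 100% = cells given Gossypol at 36 µM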
VP16 Luc counter: VP16 inhibition counter-screen for COUP-TFII; shares compounds with COUP-TFII inh; HEK293 Gal4-VP16 luciferase reporter, luminescence; inhibition, % at 8.5 µM; 2,500 tested, 25% active; in the data active means inhibition above about 13%
NR2F2 inh conf: confirmation of human COUP-TFII (NR2F2) inhibitors | shares compounds with COUP-TFII inh | HEK293 NGFI-A luciferase reporter, luminescence | inhibition, % at 8.5 µM | 2,500 tested, 45% active;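 active means mean inhibition over three repeats above a set limit taken from the earlier primary screen, cut at about 38% in these data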;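 further: 100% = cells given the luciferase reporter alone without the COUP-TF2 vector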
The depositor's hits bear a star; nt = not tested or not shown.

SMILES	GalR3 antagonist	LRH-1 inv ag	COUP-TFII inh	NCOA1 inh	NCOA3 inh	SRC2 inh	VP16 Luc counter	NR2F2 inh conf
Cc1ccc(Cl)cc1S(=O)(=O)N1CCC(C(=O)NC2CCN(Cc3ccccc3)CC2)CC1	-12	9	38*	13	16	16	5	44*
Cc1cc(C)n(-c2ccc(C(=O)Nc3cccc(S(=O)(=O)N(C)C)c3)cc2)n1	-6	16	43*	13	34	14	14*	39*
Cc1ccc2[nH]c3c(N4CCN(Cc5ccccc5)CC4)ncnc3c2c1	10	-2	31	-56	7	19	nt	nt
CC1OC2CC(=O)OC2C2=C1C(=O)c1c(O)cccc1C2=O (configuration not stated)	-10	104*	107*	91*	96*	95*	97*	110*
N/C(=N\OC(=O)c1ccc2ccccc2c1)c1ccccn1	-2	-1	45*	-47	-11	38	-174	-63
O=C(NCCc1ccccc1)c1ccc2c(c1)OCCCO2	-3	78*	88*	74*	74*	88*	72*	91*
O=C(c1ccccc1)c1sc(N2CCCCCC2)nc1-c1ccccc1	-2	-4	-11	-3	16	19	nt	nt
CCC(CO)Oc1cc(NCc2ccccc2O)c2ncn(C(C)C)c2c1 (configuration not stated)	-7	16	43*	0	10	14	-10	40*
CC(=O)N1c2ccc(S(=O)(=O)N3CCCC(C(=O)Nc4ccc(C)cc4)C3)cc2CC1C (configuration not stated)	1	-6	-3	2	-6	5	nt	nt
CS(=O)(=O)N[C@@H]1C[C@@H]2O[C@@H](CO)CC[C@@H]2O[C@@H]1CCc1ccc(-c2ccccc2F)cc1	nt	nt	7	nt	nt	-16	nt	nt
Cc1ccc2nc(NC(=O)C3CCN(S(=O)(=O)c4cccs4)CC3)sc2c1	-6	33	57*	12	24	1	-3	32
CCCCN1C(=O)N2Cc3ccc(C)cc3C2CS1(=O)=O (configuration not stated)	nt	nt	-38	nt	nt	-61	nt	nt
Cn1nc(CC(=O)Nc2ccc(N3CCN(C(=O)OC(C)(C)C)CC3)cc2)c2ccccc2c1=O	4	36	53*	15	33	25	7	64*
O=C(CCN1C(=O)/C(=C/c2ccccc2Cl)SC1=S)Nc1ccccc1C(=O)O	-8	4	-7	-22	4	8	nt	nt
O=C(NCc1ccccc1)OCCCN1C(=O)CCC12CCCCC2	nt	nt	1	nt	nt	-6	nt	nt
C=CCSc1nc2ccccc2n1C(=O)/C=C/c1cc(OC)c(OC)c(OC)c1	-5	-28	46*	-7	36	6	17*	71*
COc1ccc2c(c1)C(CC(C)=O)N(c1ccc(-c3cccs3)cc1)C(c1ccsc1)=C2 (configuration not stated)	-8	38	47*	nt	nt	1	-14	-2
CCOc1ccc(-c2cc(CCCC(=O)NCCCOC)no2)cc1	-7	15	59*	3	4	69*	23*	3
Cc1cccc(-c2cccc3c4c([nH]c23)[C@@H]2C[C@H](N(C)C(=O)NC3CCCCC3)[C@H]([C@H](C)O)CN2CC4)c1	nt	nt	10	nt	nt	-7	nt	nt
Cn1c(CCN2CCN(c3ccccn3)CC2)nc2cc(NC(=O)COc3ccc(Cl)cc3)ccc21	-2	46	61*	23	48	14	-3	59*
COc1cc(C(=O)Nc2nc3ccccc3[nH]2)ccc1OC(F)F	-2	-95	15	-58	-48	-24	nt	nt
COc1ccc2c(C)c(Cl)c(=O)oc2c1	-4	-11	-15	4	4	-23	nt	nt
CC(C)N1Cc2nnn(Cc3ccccc3)c2-c2ccccc2S1(=O)=O	nt	nt	3	nt	nt	11	nt	nt
O=C(Nc1cc(S(=O)(=O)N2CCCCC2)ccc1Cl)c1ccccc1NS(=O)(=O)c1ccc(F)cc1	-4	37	47*	16	19	33	0	22

Source: PubChem
